The list is not random: actives were taken first. Their share in the collection is about 6.7%.
BoNT-A LC inh2 = blocks Botulinum neurotoxin A light chain protease; multiplex microsphere protease substrate cleavage, flow cytometry; inhibition, % at 10 µM; hit rate 0.17% among 360,000; note: plate controls were buffer without enzyme for full effect and enzyme alone for no effect
Autofluor counter = flagged as autofluorescent in microsphere protease counterscreen; compound autofluorescence counterscreen, microsphere flow cytometry; stronger effect = higher value; hit rate 3.1% among 360,000; fluorescence intensity (test concentration not listed); in the data active = fluorescence intensity above about 16000; inconclusive = no clear call, values can overlap the other calls
BoNT-F LC inh = blocks Botulinum neurotoxin F light chain protease | hit rate 0.22% among 360,000 | Multiplex microsphere protease cleavage assay, flow cytometry | AID 588497 | inhibition, % at 10 µM; in the data active = inhibition above about 35%, passing the limit was not always enough; inconclusive = no clear call, values can overlap the other calls; note: plate controls were buffer without enzyme for full effect and enzyme alone for no effect
Mtb FBA inh = inhibits M. tuberculosis FBA enzyme; purified M. tuberculosis FBA, fluorescence read-out; inhibition, % at 1 µM; hit rate 2.3% among 360,000; in the data active = inhibition above about 27%;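 note: 0% = vehicle and 100% = reference inhibitor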
Target sequence (P9WQA3 whole entry, looked up): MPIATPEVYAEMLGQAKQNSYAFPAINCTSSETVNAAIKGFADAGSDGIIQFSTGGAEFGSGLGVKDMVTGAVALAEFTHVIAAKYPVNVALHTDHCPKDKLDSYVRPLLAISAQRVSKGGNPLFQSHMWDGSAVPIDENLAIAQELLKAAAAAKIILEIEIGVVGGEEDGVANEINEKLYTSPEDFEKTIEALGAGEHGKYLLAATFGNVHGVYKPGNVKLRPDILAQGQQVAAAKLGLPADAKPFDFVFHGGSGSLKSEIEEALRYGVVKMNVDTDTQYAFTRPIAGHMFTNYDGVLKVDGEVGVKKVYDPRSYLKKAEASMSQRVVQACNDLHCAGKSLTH
Anthrax LF inh2 = inhibitors of Bacillus anthracis lethal factor protease. multiplex microsphere protease cleavage assay, LF. P15917. hit rate 0.12% among 360,000. inhibition, % at 10 µM. AID 588501; note: plate controls were buffer without enzyme for full effect and enzyme alone for no effect
GDH-TPI counter = GDH-TPI coupled enzyme inhibition counter-screen; GDH-TPI coupled enzyme counterscreen, NADH absorbance; inhibition, % at 4.8 µM; hit rate 1.2% among 360,000; in the data active = inhibition above about 30%;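 note: 0% = DMSO wells and 100% = wells lacking the enzyme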
Numbers without * were called inactive. Cut-off read from the data, not from the text of the source, unless noted: active = inhibition above about 30%; inconclusive = no clear call, values can overlap the other calls; inactive = below that.

How did COc1ccc(NS(=O)(=O)c2cc(NC(=O)c3cnc(C)cn3)ccc2N2CCCCC2)cc1 do in these assays?
BoNT-A LC inh2: 0; Autofluor counter: 2076; BoNT-F LC inh: -3; Mtb FBA inh: -2; Anthrax LF inh2: 0; GDH-TPI counter: -1

Results for Cc1ccc(S(=O)(=O)N2CCN(c3nc(CN4CCCC4)nc4sc(C)c(C)c34)CC2)cc1 ?
BoNT-A LC inh2: 2; Autofluor counter: 4889; BoNT-F LC inh: -9; Mtb FBA inh: 1; Anthrax LF inh2: -1; GDH-TPI counter: -2

What do the screens show for `COc1ccc(CNCCc2ccccc2)cc1OCC(N)=O`?
BoNT-A LC inh2: 4; Autofluor counter: 20991*; BoNT-F LC inh: 3; Mtb FBA inh: 2; Anthrax LF inh2: 0; GDH-TPI counter: 6

How did COc1ccc(Br)cc1/C=C/C(=O)NCC(=O)O do in these assays?
BoNT-A LC inh2: 0; Autofluor counter: 4330; BoNT-F LC inh: -2; Mtb FBA inh: 5; Anthrax LF inh2: 2; GDH-TPI counter: 4

Results for COc1cccc(NC(=S)N2CCN(C/C=C/c3ccccc3)CC2)c1 ?
BoNT-A LC inh2: -2; Autofluor counter: 22410*; BoNT-F LC inh: -6; Mtb FBA inh: 4; Anthrax LF inh2: -3; GDH-TPI counter: 21

What do the screens show for `Cc1ccc(S(=O)(=O)N2CCC(C(=O)NCc3ccncc3)CC2)cc1`?
BoNT-A LC inh2: 2; Autofluor counter: 21375*; BoNT-F LC inh: 1; Mtb FBA inh: 0; Anthrax LF inh2: 0; GDH-TPI counter: 1

Results for CN1C(=O)Cn2c1nc1ccccc12 ?
BoNT-A LC inh2: 0; Autofluor counter: 2594; BoNT-F LC inh: -4; Mtb FBA inh: -2; Anthrax LF inh2: 5; GDH-TPI counter: 7

Results for CC(NC(=O)c1cc(=O)[nH]c2ccccc12)c1ccccc1 (stereo not drawn) ?
BoNT-A LC inh2: 0; Autofluor counter: 4567; BoNT-F LC inh: -4; Mtb FBA inh: 4; Anthrax LF inh2: -2; GDH-TPI counter: 2

Results for CCCCN(C)C1=CC2=CC(=C(C#N)C#N)CCC2CC1 (stereo not drawn) ?
BoNT-A LC inh2: 9; Autofluor counter: 49793*; BoNT-F LC inh: 109*; Mtb FBA inh: -23; Anthrax LF inh2: 38*; GDH-TPI counter: -12

What do the screens show for `COc1cc(NC(=S)NC(C)=O)ccc1NC(=O)C(C)C`?
BoNT-A LC inh2: -3; Autofluor counter: 16967*; BoNT-F LC inh: -4; Mtb FBA inh: 2; Anthrax LF inh2: -2; GDH-TPI counter: 9

Results for Cc1occc1C(=O)N/N=C/C=C/c1ccccc1 ?
BoNT-A LC inh2: -1; Autofluor counter: 4251; BoNT-F LC inh: -5; Mtb FBA inh: -3; Anthrax LF inh2: 0; GDH-TPI counter: 30

What do the screens show for `CCOC(=O)C1=C(O)C(=O)N(c2ccc(S(N)(=O)=O)cc2)C1c1cccc([N+](=O)[O-])c1` (stereo not drawn)?
BoNT-A LC inh2: 0; Autofluor counter: 4802; BoNT-F LC inh: -2; Mtb FBA inh: 3; Anthrax LF inh2: 7; GDH-TPI counter: 32*

How did CCOC(=O)C1=C(C)NC(=O)NC1c1cccc(OC)c1OCc1ccccc1Cl (stereo not drawn) do in these assays?
BoNT-A LC inh2: inconclusive; Autofluor counter: 23671*; BoNT-F LC inh: -2; Mtb FBA inh: 0; Anthrax LF inh2: -3; GDH-TPI counter: -4

How did COc1c(C)cc(C(=O)C2CCCN(C3CCOCC3)C2)cc1C (stereo not drawn) do in these assays?
BoNT-A LC inh2: 0; Autofluor counter: 4637; BoNT-F LC inh: 1; Mtb FBA inh: 1; Anthrax LF inh2: -3; GDH-TPI counter: 13

How did COc1ccc(-c2cc(C(=O)N3CCN(c4ccccc4O)CC3)c3ccccc3n2)cc1 do in these assays?
BoNT-A LC inh2: -4; Autofluor counter: 6350; BoNT-F LC inh: -3; Mtb FBA inh: 8; Anthrax LF inh2: -3; GDH-TPI counter: 7

What do the screens show for `Cc1ccc(S(=O)(=O)NC2(C(=O)O)CCCCC2)cc1`?
BoNT-A LC inh2: -2; Autofluor counter: 23381*; BoNT-F LC inh: -2; Mtb FBA inh: 3; Anthrax LF inh2: -1; GDH-TPI counter: 4

How did COc1ccc(NC(=O)CCn2nnc(-c3ccc(C)cc3)n2)cc1OC do in these assays?
BoNT-A LC inh2: 0; Autofluor counter: 2875; BoNT-F LC inh: -18; Mtb FBA inh: 1; Anthrax LF inh2: 2; GDH-TPI counter: 8

Compound activity from PubChem BioAssay.
